Six compounds from PubChem BioAssay (NCI) can be followed below.

Common to all, as to assay: NCI-60 one-dose screen, 48 h (100 = growth as untreated, 0 = no growth, -100 = all killed)
The subject of experiment [1] is HCT-15 colon.
Experiment [2] has as its system HT29 colon.
Experiment [3] deals with SNB-75 CNS.
The subject of experiment [4] is SNB-19 CNS.
For experiment [5], the system named is U251 CNS.
Experiment [6] relates to PC-3 prostate.
The subject of experiment [7] is SK-MEL-5 melanoma.
For experiment [8], the system named is UACC-62 melanoma. The note with it: 10 µM unless noted.
The subject of experiment [9] is LOX IMVI melanoma.
The subject of experiment [10] is SK-MEL-28 melanoma.
Experiment [11] relates to SK-MEL-2 melanoma.
In experiment [12] the test system is EKVX NSCLC.
Experiment [13] deals with SN12C renal.
Experiment [14] has as its system UO-31 renal.
Experiment [15] relates to TK-10 renal.
The subject of experiment [16] is ACHN renal. The note with it: 10 µM unless noted.
Experiment [17] concerns CAKI-1 renal. The note with it: 10 µM unless noted.
Experiment [18] deals with A498 renal.
Experiment [19] has as its system CCRF-CEM leukemia.
The subject of experiment [20] is MOLT-4 leukemia.

The panel holds about 83,000 compounds, 20% with a hit somewhere; the sample as a whole holds those more often.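 A percent growth of 40 corresponds to 60% growth inhibition; 0 means no net growth; -100 means all cells died. Active threshold: below 10.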 Unmarked numbers belong to inactive results. Calls of active or inactive are those of the source.

For `COc1cc(/C=C2\CCC/C(=C\c3cc(CN4CCCC4)c(O)c(OC)c3)C2=O)cc(CN2CCCC2)c1O`, the growth in experiment [1] (10 µM unless noted) was 16.3%; in [2] (10 µM unless noted), -46.2% (active); in experiment [3] (10 µM unless noted), 20.3%; in [4] (10 µM unless noted), 44.7%; in experiment [5] (10 µM unless noted) it was 25.3%; in experiment [6] (10 µM unless noted), 31.2%. Besides, the growth in experiment [7] (10 µM unless noted) is 71.1%; in experiment [8], 88.6%; in [9] (10 µM unless noted), 9.9% (active); in experiment [10] (10 µM unless noted), 92.2%; in experiment [11] (10 µM unless noted) it was 82.6%; in experiment [12] (10 µM unless noted), 32.4%. In addition, the growth was 30.3% in experiment [13] (10 µM unless noted); 47.4% in [14] (10 µM unless noted); 70.1% in experiment [15] (10 µM unless noted); 48.2% in [16]; 55.2% in [17]; 85.3% in experiment [18] (10 µM unless noted). Further, the growth in experiment [19] (10 µM unless noted) is 17.6%.

With `CC(=O)/C=C/c1ccc(OCc2ccc(Cl)cc2)cc1`, the growth in experiment [1] (10 µM) was 96.7%; in experiment [1] (100 µM), 42%; in [2] (10 µM), 94.3%; in [2] (100 µM), 36.2%; in experiment [3] (10 µM) it was 91%; in experiment [3] (100 µM) it was 35.6%. For the same compound, the growth is 105% in experiment [4] (10 µM); 51.7% in experiment [4] (100 µM); 88.3% in experiment [5] (10 µM); 33.9% in [5] (100 µM); 90% in [6] (10 µM); 36.1% in experiment [6] (100 µM). The growth in [7] (10 µM) is 97.7%; in experiment [7] (100 µM), -37% (active); in [9] (10 µM), 86.7%; in [9] (100 µM), 32.2%; in experiment [10] (10 µM), 112%; in experiment [10] (100 µM), 26.1%. Also, the growth is 101% in experiment [11] (10 µM); 4.19% (active) in experiment [11] (100 µM); 116% in experiment [12] (10 µM); 28.8% in experiment [12] (100 µM); 102% in experiment [13] (10 µM); 48.6% in experiment [13] (100 µM). Moreover, the growth in experiment [14] (10 µM) is 91.4%; in [14] (100 µM) it was 21%; in experiment [15] (10 µM), 77.6%; in [15] (100 µM) it was 27.9%; in experiment [16], 109%; in experiment [18] (10 µM), 82.6%. The growth in experiment [18] (100 µM) is 12.1%; in [19] (10 µM), 86.8%; in experiment [19] (100 µM), 41.2%; in [20] (10 µM) it was 92.8%; in experiment [20] (100 µM), 16.7%.

Consider `NC(N)=NC(N)=NCCCc1ccco1`, for which the growth in [1] (10 µM unless noted) was 106%; in [2] (10 µM unless noted), 94.4%; in [3] (10 µM unless noted) it was 111%; in [4] (10 µM unless noted) it was 103%; in experiment [5] (10 µM unless noted), 101%; in experiment [6] (10 µM unless noted), 103%. Also, the growth in experiment [7] (10 µM unless noted) was 101%; in experiment [8], 113%; in [9] (10 µM unless noted), 97.1%; in [10] (10 µM unless noted), 98.8%; in [11] (10 µM unless noted), 96.1%; in experiment [12] (10 µM unless noted) it was 113%. The growth in [13] (10 µM unless noted) is 108%; in [14] (10 µM unless noted), 102%; in [15] (10 µM unless noted), 86.2%; in [16], 107%; in [17], 96.4%; in [18] (10 µM unless noted), 118%. The growth in experiment [19] (10 µM unless noted) was 101%; in experiment [20] (10 µM unless noted) it was 93.2%.

Consider `C[C@]12CCc3c(ccc4cc(O)ccc34)[C@@H]1C[C@H](O)[C@@H]2O`, for which the growth was 108% in experiment [1] (10 µM unless noted); 102% in experiment [2] (10 µM unless noted); 116% in [3] (10 µM unless noted); 95% in experiment [4] (10 µM unless noted); 101% in experiment [5] (10 µM unless noted); 78.5% in experiment [6] (10 µM unless noted). Moreover, the growth in [7] (10 µM unless noted) is 102%; in experiment [8] it was 88.6%; in experiment [9] (10 µM unless noted), 93.3%; in [10] (10 µM unless noted), 110%; in [11] (10 µM unless noted), 125%; in experiment [12] (10 µM unless noted) it was 74.7%. Besides, the growth in experiment [13] (10 µM unless noted) is 93%; in [14] (10 µM unless noted), 85.3%; in experiment [15] (10 µM unless noted), 110%; in experiment [16], 98%; in experiment [17], 77.5%; in experiment [18] (10 µM unless noted), 73%. Also, the values for the growth in [19] (10 µM unless noted) and in experiment [20] (10 µM unless noted) were 84.7% and 102%, respectively.

As to `Nc1ccc(-c2nc3ccc4[nH]ncc4c3c3c2CCCC3)cc1F`, the growth in experiment [1] (10 µM unless noted) is 15.5%; in experiment [2] (10 µM unless noted), 28%; in experiment [3] (10 µM unless noted), 19.3%; in experiment [4] (10 µM unless noted), 41.9%; in experiment [5] (10 µM unless noted), 26.8%; in [6] (10 µM unless noted) it was 27.7%. Also, the growth is 4.72% (active) in experiment [7] (10 µM unless noted); 14.5% in [8]; 29.4% in [9] (10 µM unless noted); 34.4% in [10] (10 µM unless noted); 6.74% (active) in [11] (10 µM unless noted); 33.5% in experiment [12] (10 µM unless noted). Moreover, the growth in experiment [13] (10 µM unless noted) is 27.3%; in experiment [14] (10 µM unless noted), -4.24% (active); in experiment [15] (10 µM unless noted) it was 22.1%; in experiment [16], 11.6%; in experiment [17] it was 7.39% (active); in experiment [18] (10 µM unless noted), -0.345% (active). Further, the values for the growth in experiment [19] (10 µM unless noted) and in experiment [20] (10 µM unless noted) were 20.5% and 18.5%, respectively.

In the case of `Cc1ccc(/C=C(\C#N)c2cc3ccccc3[nH]2)cc1`, the growth in experiment [1] (10 µM unless noted) is 27.1%; in experiment [2] (10 µM unless noted) it was 13%; in experiment [3] (10 µM unless noted) it was 54.1%; in experiment [4] (10 µM unless noted), 55.4%; in experiment [5] (10 µM unless noted), 38%; in experiment [6] (10 µM unless noted), 71.1%. The growth in [7] (10 µM unless noted) was 52%; in experiment [8], 22.7%; in [9] (10 µM unless noted), 43.4%; in [10] (10 µM unless noted) it was 72.1%; in experiment [11] (10 µM unless noted) it was 48.8%; in [12] (10 µM unless noted) it was 74.7%. In addition, the growth was 50.3% in experiment [13] (10 µM unless noted); 69.8% in [14] (10 µM unless noted); 82.6% in experiment [15] (10 µM unless noted); 85.6% in [16]; 45.6% in experiment [17]; 57.2% in experiment [18] (10 µM unless noted). The growth in experiment [19] (10 µM unless noted) was 46%; in experiment [20] (10 µM unless noted), 30.6%.
